Measurements taken from the supplement of paper PMC10849652.
Targets with a hit are over-represented here; the source holds about 7,900 in all. About 0.6% of all pairs of compound and target were hits.

Columns and labels:
Experiment in all cases: log2 fold change, soluble protein after heating vs DMSO (PISA); higher = thermal stabilisation; K562 cells, 10 uM, 30 min; active = over 0.2 and 3.5 SD of the protein, either way, in both replicates (recomputed)
saracatinib = compound: CN1CCN(CCOc2cc(OC3CCOCC3)c3c(Nc4c(Cl)ccc5c4OCO5)ncnc3c2)CC1 [saracatinib]
Method in brief: (§1)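 K562 cells (2×10^6 cells/mL) were treated with 10 μM compound for 30 min, and aliquots were heated for 3 min over 48°C-58°C. Pooled aliquots were extracted in PBS with 0.5% NP-40 at 4°C, and the supernatant after 21,000xg for 90 min was measured by TMTpro 16plex LC-MS/MS with channel sums equalised. Reported thermal stability, relative to control samples and from duplicates, is a log2 fold change.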

alvocidib = compound: CN1CC[C@H](c2c(O)cc(O)c3c(=O)cc(-c4ccccc4Cl)oc23)[C@H](O)C1 [alvocidib]
Method in brief: as §1

Tubastatin A = compound: CN1CCc2c(c3ccccc3n2Cc2ccc(C(=O)NO)cc2)C1 [Tubastatin A]
Method in brief: as §1

[1] = compound: CNC(=O)C1=CC=CC=C1NC2=NC(=NC=C2Cl)NC3=C(C=C(C=C3)N4CCOCC4)OC
Method in brief: as §1

defactinib = compound: CNC(=O)c1ccc(Nc2ncc(C(F)(F)F)c(NCc3nccnc3N(C)S(C)(=O)=O)n2)cc1 [defactinib]
Method in brief: as §1

rucaparib = compound: CNCc1ccc(-c2[nH]c3cc(F)cc4c3c2CCNC4=O)cc1 [rucaparib]
Method in brief: as §1

[2] = compound: CNc1nc(-c2ccc3c(N)n[nH]c3c2)cc(N2C[C@@H](C(=O)NC3CCCCC3)CC[C@H]2C)n1
Method in brief: as §1

encorafenib = compound: COC(=O)N[C@@H](C)CNc1nccc(-c2cn(C(C)C)nc2-c2cc(Cl)cc(NS(C)(=O)=O)c2F)n1 [encorafenib]
Method in brief: as §1

[3] = compound: COC(=O)[C@H](CCSC)NC(=O)C1=C(C=C(C=C1)NC[C@H](CS)N)C2=CC=CC=C2
Method in brief: as §1

[4] = compound: COC1=CC=C(C=C1)CN2C=CC3=C2C=C(C=C3)C(=O)NO
Method in brief: as §1

zotarolimus = compound: CO[C@H]1C[C@@H]2CC[C@@H](C)[C@@](O)(O2)C(=O)C(=O)N2CCCC[C@H]2C(=O)O[C@H]([C@H](C)C[C@@H]2CC[C@H](n3cnnn3)[C@H](OC)C2)CC(=O)[C@H](C)/C=C(\C)[C@@H](O)[C@@H](OC)C(=O)[C@H](C)C[C@H](C)/C=C/C=C/C=C/1C [zotarolimus]
Method in brief: as §1

idasanutlin = compound: COc1cc(C(=O)O)ccc1NC(=O)[C@@H]1N[C@@H](CC(C)(C)C)[C@](C#N)(c2ccc(Cl)cc2F)[C@H]1c1cccc(Cl)c1F [idasanutlin]
Method in brief: as §1

alisertib = compound: COc1cc(Nc2ncc3c(n2)-c2ccc(Cl)cc2C(c2c(F)cccc2OC)=NC3)ccc1C(=O)O [alisertib]
Method in brief: as §1

[5] = compound: COc1cc2nc(-c3cc(F)ccc3O)nc(N[C@@H]3CNC[C@H]3C(C)(C)O)c2cc1OC
Method in brief: as §1

gefitinib = compound: COc1cc2ncnc(Nc3ccc(F)c(Cl)c3)c2cc1OCCCN1CCOCC1 [gefitinib]
Method in brief: as §1

[6] = compound: COc1cccc2cc(-c3nc([C@H]4CC[C@H](C(=O)O)CC4)n4ncnc(N)c34)[nH]c12
Method in brief: as §1

lapatinib = compound: CS(=O)(=O)CCNCc1ccc(-c2ccc3ncnc(Nc4ccc(OCc5cccc(F)c5)c(Cl)c4)c3c2)o1 [lapatinib]
Method in brief: as §1

pictilisib = compound: CS(=O)(=O)N1CCN(Cc2cc3nc(-c4cccc5[nH]ncc45)nc(N4CCOCC4)c3s2)CC1 [pictilisib]
Method in brief: as §1

sotrastaurin = compound: CN1CCN(c2nc(C3=C(c4c[nH]c5ccccc45)C(=O)NC3=O)c3ccccc3n2)CC1 [sotrastaurin]
Method in brief: as §1

filanesib = compound: CON(C)C(=O)N1N=C(c2cc(F)ccc2F)S[C@@]1(CCCN)c1ccccc1 [filanesib]
Method in brief: as §1

Measured: log2 fold change

LAMP2 isoform 2 (UniProt P13473)
UniProt P13473, sequence (P13473 whole entry, looked up): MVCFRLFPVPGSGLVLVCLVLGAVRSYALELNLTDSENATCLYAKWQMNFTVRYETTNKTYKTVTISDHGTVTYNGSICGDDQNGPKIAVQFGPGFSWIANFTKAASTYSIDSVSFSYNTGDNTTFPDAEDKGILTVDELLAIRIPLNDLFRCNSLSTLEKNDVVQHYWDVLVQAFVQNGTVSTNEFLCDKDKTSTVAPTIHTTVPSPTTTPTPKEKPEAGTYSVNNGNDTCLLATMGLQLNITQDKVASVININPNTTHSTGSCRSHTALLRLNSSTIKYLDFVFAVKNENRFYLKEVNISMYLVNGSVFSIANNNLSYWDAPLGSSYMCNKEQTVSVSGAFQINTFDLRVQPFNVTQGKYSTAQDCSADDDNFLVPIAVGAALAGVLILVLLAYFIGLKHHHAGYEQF
inactive: saracatinib 0.24 | alvocidib -0.026 | Tubastatin A 0.021 | [1] 0.027 | defactinib 0.078 | rucaparib 0.024 | [2] -0.192 | encorafenib 0.043 | [3] -0.017 | [4] -0.049 | zotarolimus 0.022 | idasanutlin 0.017 | alisertib -0.105 | [5] -0.027 | gefitinib -0.039 | [6] 0.09 | lapatinib -0.104 | pictilisib 0.075

JAK3 (UniProt P52333)
UniProt P52333, sequence (P52333 whole entry, looked up): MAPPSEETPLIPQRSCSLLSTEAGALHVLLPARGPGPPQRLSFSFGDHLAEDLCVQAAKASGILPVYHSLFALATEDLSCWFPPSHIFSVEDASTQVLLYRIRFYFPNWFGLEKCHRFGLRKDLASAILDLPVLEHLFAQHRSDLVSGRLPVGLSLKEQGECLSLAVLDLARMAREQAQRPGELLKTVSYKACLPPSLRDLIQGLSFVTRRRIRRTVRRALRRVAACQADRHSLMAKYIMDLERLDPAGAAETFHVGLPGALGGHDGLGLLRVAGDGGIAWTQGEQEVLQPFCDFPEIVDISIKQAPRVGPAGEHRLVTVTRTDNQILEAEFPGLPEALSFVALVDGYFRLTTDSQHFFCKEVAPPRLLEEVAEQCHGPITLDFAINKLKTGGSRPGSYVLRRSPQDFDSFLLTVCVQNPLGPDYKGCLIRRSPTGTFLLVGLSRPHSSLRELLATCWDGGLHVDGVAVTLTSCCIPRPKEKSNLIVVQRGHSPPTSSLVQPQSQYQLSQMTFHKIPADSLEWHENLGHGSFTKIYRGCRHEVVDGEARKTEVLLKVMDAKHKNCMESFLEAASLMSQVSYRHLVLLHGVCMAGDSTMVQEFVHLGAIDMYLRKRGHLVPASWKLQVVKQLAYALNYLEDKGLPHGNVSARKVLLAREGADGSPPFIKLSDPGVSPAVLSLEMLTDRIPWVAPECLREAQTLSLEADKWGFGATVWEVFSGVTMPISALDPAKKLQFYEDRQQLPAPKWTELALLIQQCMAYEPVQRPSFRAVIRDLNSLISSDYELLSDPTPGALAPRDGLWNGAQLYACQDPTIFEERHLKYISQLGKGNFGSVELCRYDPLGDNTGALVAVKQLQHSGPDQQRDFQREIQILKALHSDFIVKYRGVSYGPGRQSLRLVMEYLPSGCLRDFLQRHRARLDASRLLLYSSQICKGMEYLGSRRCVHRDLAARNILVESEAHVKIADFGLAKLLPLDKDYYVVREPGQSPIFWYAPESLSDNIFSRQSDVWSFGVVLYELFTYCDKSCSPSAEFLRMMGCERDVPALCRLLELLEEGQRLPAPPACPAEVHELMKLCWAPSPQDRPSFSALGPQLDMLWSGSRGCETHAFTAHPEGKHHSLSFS
inactive: saracatinib -0.03 | sotrastaurin -0.042 | alvocidib 0.004 | Tubastatin A -0.016 | [1] 0.116 | defactinib 0.003 | [2] -0.158 | [3] -0.056 | [4] -0.216 | filanesib -0.019 | zotarolimus 0.018 | alisertib 0.052 | [5] -0.083 | gefitinib -0.047 | [6] -0.02 | lapatinib 0.01 | pictilisib -0.056

IGFBP3 isoform 2 (UniProt P17936)
UniProt P17936, sequence (P17936 whole entry, looked up): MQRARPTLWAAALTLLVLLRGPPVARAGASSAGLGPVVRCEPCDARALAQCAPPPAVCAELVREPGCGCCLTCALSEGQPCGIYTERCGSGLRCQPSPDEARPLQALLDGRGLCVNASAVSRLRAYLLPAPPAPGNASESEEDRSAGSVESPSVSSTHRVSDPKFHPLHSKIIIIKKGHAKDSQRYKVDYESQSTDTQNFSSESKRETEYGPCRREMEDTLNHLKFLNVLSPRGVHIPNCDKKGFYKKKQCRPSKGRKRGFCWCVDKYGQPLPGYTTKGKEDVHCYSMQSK
active: zotarolimus -1.02
inactive: saracatinib -0.092 | sotrastaurin 0.245 | alvocidib 0.251 | Tubastatin A 0.001 | defactinib 0.17 | [2] -0.08 | [3] 0.045 | [4] 0.176 | filanesib -0.272 | idasanutlin 0.535 | [5] -0.103 | lapatinib 0.085 | pictilisib -0.085

ITM2C (UniProt Q9NQX7)
UniProt Q9NQX7, sequence (Q9NQX7 whole entry, looked up): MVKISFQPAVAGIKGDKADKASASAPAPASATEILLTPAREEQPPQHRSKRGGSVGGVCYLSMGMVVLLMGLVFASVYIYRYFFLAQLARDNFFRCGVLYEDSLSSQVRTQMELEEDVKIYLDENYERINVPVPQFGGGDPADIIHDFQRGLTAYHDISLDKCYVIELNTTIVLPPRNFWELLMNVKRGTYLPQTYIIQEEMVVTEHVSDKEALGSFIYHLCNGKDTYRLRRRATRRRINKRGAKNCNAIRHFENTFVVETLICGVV
inactive: saracatinib -0.007 | sotrastaurin -0.072 | alvocidib 0.034 | [1] 0 | defactinib 0.039 | [2] -0.003 | [3] -0.045 | filanesib -0.275 | zotarolimus -0.047 | idasanutlin -0.061 | [5] -0.12 | gefitinib -0.092 | lapatinib -0.045 | pictilisib -0.149

IP6K1 (UniProt Q92551)
UniProt Q92551, sequence (Q92551 whole entry, looked up): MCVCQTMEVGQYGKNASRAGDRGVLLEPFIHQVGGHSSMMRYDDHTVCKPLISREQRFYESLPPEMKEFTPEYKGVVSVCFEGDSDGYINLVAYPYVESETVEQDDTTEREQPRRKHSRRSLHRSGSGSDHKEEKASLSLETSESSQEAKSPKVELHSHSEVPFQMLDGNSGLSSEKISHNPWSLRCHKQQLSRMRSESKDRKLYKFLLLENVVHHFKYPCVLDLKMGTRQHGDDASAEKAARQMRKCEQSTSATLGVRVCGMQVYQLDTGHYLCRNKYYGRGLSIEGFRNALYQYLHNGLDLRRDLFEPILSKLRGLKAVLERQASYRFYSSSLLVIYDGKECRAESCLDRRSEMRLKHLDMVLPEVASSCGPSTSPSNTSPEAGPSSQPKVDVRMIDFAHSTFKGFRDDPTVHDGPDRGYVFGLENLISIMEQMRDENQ
inactive: saracatinib -0.174 | sotrastaurin -0.113 | alvocidib -0.074 | Tubastatin A -0.06 | [1] 0.331 | rucaparib -0.045 | [2] 0.119 | encorafenib 0.094 | filanesib 0.037 | zotarolimus 0.151 | idasanutlin -0.044 | alisertib 0.042 | [6] 0.091 | lapatinib 0.128 | pictilisib 0.13
active: [5] 1.11

LGALS8 isoform 2 (UniProt O00214)
UniProt O00214, sequence (O00214 whole entry, looked up): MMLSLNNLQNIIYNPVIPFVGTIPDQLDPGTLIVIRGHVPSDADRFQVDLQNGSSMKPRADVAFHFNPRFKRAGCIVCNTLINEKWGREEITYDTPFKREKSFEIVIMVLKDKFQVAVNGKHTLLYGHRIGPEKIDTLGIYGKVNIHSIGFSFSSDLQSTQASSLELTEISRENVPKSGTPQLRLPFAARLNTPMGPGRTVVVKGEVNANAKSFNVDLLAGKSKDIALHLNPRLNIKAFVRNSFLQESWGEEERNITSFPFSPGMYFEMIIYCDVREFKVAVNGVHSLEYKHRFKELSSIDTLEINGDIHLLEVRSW
inactive: saracatinib -0.359 | sotrastaurin -0.323 | alvocidib 0.053 | Tubastatin A 0.07 | [1] -0.244 | defactinib 0.104 | rucaparib 0.306 | [2] 0.141 | encorafenib 0.218 | [3] -0.051 | [4] 0.202 | filanesib 0.264 | zotarolimus 0.053 | idasanutlin 0.182 | alisertib -0.021 | [6] -0.278 | pictilisib -0.183

LSR isoform 3 (UniProt Q86X29)
inactive: saracatinib -0.207 | sotrastaurin 0.176 | alvocidib 0.088 | Tubastatin A 0.084 | [2] 0.114 | filanesib 0.188 | zotarolimus 0.115 | alisertib -0.011 | [5] 0.041 | [6] 0.033 | lapatinib 0.073

MARK2 (UniProt E9PC69)
inactive: saracatinib -0.103 | sotrastaurin -0.555 | alvocidib -0.007 | Tubastatin A 0.278 | defactinib -0.07 | rucaparib 0.187 | [2] 0.037 | encorafenib 0.144 | [3] -0.028 | [4] -0.028 | filanesib 0.128 | zotarolimus 0.122 | idasanutlin 0.106 | gefitinib -0.025 | lapatinib 0.085
active: [1] -1.12 | [5] -0.765

ITGA2B (UniProt P08514)
UniProt P08514, sequence (P08514 whole entry, looked up): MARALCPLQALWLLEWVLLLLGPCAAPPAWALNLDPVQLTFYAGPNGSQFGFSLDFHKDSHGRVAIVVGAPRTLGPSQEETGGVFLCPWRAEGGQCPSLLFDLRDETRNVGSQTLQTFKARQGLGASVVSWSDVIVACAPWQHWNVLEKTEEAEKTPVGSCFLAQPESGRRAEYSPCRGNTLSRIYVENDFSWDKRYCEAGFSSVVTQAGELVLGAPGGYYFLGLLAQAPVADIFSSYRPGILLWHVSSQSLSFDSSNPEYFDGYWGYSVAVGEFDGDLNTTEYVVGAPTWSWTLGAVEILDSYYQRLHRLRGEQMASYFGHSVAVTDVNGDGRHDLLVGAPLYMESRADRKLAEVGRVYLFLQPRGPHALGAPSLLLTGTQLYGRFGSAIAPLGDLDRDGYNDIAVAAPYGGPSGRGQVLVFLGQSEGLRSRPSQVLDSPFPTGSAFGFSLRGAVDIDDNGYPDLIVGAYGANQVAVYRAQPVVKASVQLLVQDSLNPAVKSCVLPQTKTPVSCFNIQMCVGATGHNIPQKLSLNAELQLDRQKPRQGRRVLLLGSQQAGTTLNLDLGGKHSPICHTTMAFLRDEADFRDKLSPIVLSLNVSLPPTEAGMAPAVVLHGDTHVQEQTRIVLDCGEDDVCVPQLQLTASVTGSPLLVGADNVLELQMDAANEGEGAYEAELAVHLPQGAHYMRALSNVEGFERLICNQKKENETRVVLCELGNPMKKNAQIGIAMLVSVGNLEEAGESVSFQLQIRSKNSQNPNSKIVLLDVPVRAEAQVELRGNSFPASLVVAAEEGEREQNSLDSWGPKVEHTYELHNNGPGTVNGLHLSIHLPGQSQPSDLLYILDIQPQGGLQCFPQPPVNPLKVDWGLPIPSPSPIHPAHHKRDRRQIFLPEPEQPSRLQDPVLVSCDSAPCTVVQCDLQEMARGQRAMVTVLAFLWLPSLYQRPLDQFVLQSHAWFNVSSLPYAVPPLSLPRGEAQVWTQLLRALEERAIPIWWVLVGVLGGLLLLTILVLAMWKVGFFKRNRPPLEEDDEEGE
active: pictilisib -0.589
inactive: saracatinib 0.025 | sotrastaurin -0.03 | alvocidib 0.111 | Tubastatin A -0.043 | [1] 0.037 | defactinib 0.059 | [2] -0.036 | [3] 0.058 | [4] 0.004 | filanesib 0.086 | zotarolimus -0.065 | idasanutlin 0.138 | [5] 0.074 | gefitinib -0.086 | lapatinib 0.033

MASTL (UniProt Q96GX5)
UniProt Q96GX5, sequence (Q96GX5 whole entry, looked up): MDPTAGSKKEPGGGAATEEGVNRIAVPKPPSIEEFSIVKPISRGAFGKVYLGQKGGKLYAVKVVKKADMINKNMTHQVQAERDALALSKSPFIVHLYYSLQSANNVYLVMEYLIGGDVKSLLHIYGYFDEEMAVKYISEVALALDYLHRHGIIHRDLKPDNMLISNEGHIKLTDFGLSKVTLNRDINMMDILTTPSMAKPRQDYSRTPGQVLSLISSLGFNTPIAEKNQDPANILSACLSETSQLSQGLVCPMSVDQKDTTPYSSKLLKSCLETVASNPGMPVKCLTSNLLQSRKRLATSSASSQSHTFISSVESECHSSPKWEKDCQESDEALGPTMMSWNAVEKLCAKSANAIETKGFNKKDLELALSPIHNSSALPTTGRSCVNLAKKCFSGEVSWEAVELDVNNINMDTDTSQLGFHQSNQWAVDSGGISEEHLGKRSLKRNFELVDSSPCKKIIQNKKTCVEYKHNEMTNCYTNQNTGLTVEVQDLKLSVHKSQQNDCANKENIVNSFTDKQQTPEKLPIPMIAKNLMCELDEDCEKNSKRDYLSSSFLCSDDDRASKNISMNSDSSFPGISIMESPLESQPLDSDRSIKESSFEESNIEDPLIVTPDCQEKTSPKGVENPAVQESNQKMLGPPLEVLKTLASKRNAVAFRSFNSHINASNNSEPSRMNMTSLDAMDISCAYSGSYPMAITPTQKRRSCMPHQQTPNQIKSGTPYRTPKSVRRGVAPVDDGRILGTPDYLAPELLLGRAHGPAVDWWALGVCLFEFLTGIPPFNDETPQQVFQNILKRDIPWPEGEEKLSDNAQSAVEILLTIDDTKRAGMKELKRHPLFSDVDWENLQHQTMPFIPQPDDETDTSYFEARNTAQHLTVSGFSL
inactive: saracatinib 0.107 | sotrastaurin -0.12 | alvocidib -0.061 | [1] 0.054 | defactinib 0.037 | rucaparib -0.17 | [2] -0.055 | encorafenib 0.083 | [3] 0.079 | [4] 0.147 | filanesib -0.09 | zotarolimus 0.088 | idasanutlin 0.072 | alisertib -0.09 | gefitinib -0.107 | [6] -0.155
